Reference: PubChem BioAssay (Tox21)
Records with an inconclusive call do not appear. Entries that show only a call come without a potency. Calls of active or inactive are those of the source. Calls follow the shape of the dose curve; as a rule, active = well fitted cell-killing curve with a large enough effect in the repeat runs; inconclusive = weak or mixed curves; inactive = no such curve, though single readings can be large or run the other way.

assay: qHTS assay to identify small molecule agonists of the peroxisome proliferator-activated receptor delta (PPARd) signaling pathway - cell viability counter screen (AID 743211); conditions: PPARd-bla HEK293H viability, CellTiter-Glo luminescence, 17 h; series mostly up to 62.6 µM; also: nearly all actives have a fitted effect of over 55% in size
Text: U.S. Tox21 Program National Center for Advancing Translational Sciences [NCATS] NIH Chemical Genomics Center [NCGC] U.S. Environmental Protection Agency [EPA] National Institutes of Environmental Health Sciences [NIEHS] National Toxicology Program [NTP] U.S. Food and Drug Administration [FDA] Tox21 Assay Overview: The peroxisome proliferator-activated receptors (PPARs) are lipid-activated transcription factors of the nuclear receptor superfamily with three distinct subtypes namely PPAR alpha, PPAR delta (PPARd) and PPAR gamma. All these subtypes heterodimerizes with Retinoid X receptor (RXR) and have different physiological functions. […] To identify the compounds that activate PPAR-delta signaling, GeneBLAzer PPAR delta UAS-bla HEK293H cell line (Invitrogen, Carlsbad, CA, USA) containing a beta-lactamase reporter gene under the control of an Upstream Activator Sequence (UAS) was used to screen the Tox21 compound library. The cytotoxicity of the Tox21 compound library against the PPARd-bla cell line was tested in parallel by measuring the cell viability using CellTiter-Glo assay (Promega, Madison, WI) in the same wells.
Tox21 Assay Protocol Summary: PPARd-bla cells were dispensed at 3000 cells/6uL/well in 1536-well black wall/clear bottom plates using a Multidrop Combi (Thermo Fisher Scientific, Waltham, MA) dispenser. After the assay plates were incubated at 37 C and 5% CO2 for 5 h, 23 nL of compounds dissolved in DMSO, positive controls or DMSO only was transferred to the assay plate by a Pintool station (Kalypsys, San Diego, CA). The assay plates were incubated at 37C for 17 h. After 1 uL of LiveBLAzerTM B/G FRET substrate was added using a Bioraptr Flying Reagent Dispenser (FRD) workstation (Beckman Coulter, Indianapolis, IN, USA), the plates were incubated at room temperature for 2 h, and fluorescence intensity was measured by an Envision plate reader (PerkinElmer, Shelton, CT). For cell viability readout that measures cytotoxicity, 3 ul/well of CellTiter-Glo reagent was added into the assay plates using a Bioraptr FRD. After 30 min incubation at room temperature, the luminescence intensity in the plates was measured using a ViewLux plate reader (PerkinElmer).

**Q.** With `OCC(O)CCl` (stereo not given) as the compound, how does the Potency read?
**A.** inactive

**Q.** For `CNC(=O)O/N=C(\SC)C(=O)N(C)C`, which Potency is on record?
**A.** inactive

**Q.** Which Potency does the source give for `COc1nc(NC(C)C)nc(NC(C)C)n1` here?
**A.** inactive

**Q.** With `Cc1cc(O)ccc1Cl` as the compound, how does the Potency read?
**A.** inactive

**Q.** With `O=S(=O)(O)OOS(=O)(=O)O` as the compound, how does the Potency read?
**A.** inactive

**Q.** For `COS(=O)(=O)OC`, which Potency is on record?
**A.** inactive

**Q.** For `Cc1ccc(N=C=O)cc1N=C=O`, which Potency is on record?
**A.** inactive

**Q.** Which Potency does the source give for `O=[N+]([O-])c1ccc(Cl)c(Cl)c1` here?
**A.** inactive

**Q.** With `C/C=C/c1ccc2c(c1)OCO2` as the compound, how does the Potency read?
**A.** inactive

**Q.** Which Potency does the source give for `N#Cc1cccc(C#N)c1` here?
**A.** inactive

**Q.** With `COC(=O)Nc1cccc(OC(=O)Nc2cccc(C)c2)c1` as the compound, how does the Potency read?
**A.** inactive

**Q.** With `O=C(O)c1cc(Oc2ccc(C(F)(F)F)cc2Cl)ccc1[N+](=O)[O-]` as the compound, how does the Potency read?
**A.** inactive

**Q.** Which Potency does the source give for `N#CN=C(N)N` here?
**A.** inactive

**Q.** Which Potency does the source give for `CCCOC(=O)c1ccccc1C(=O)OCCC` here?
**A.** inactive

**Q.** For `CNCC(O)c1ccc(O)cc1` (stereo not given), which Potency is on record?
**A.** inactive

**Q.** Which Potency does the source give for `Nc1nc(N)nc(NC2CC2)n1` here?
**A.** inactive

**Q.** For `CC12CC1(C)C(=O)N(c1cc(Cl)cc(Cl)c1)C2=O` (stereo not given), which Potency is on record?
**A.** inactive

**Q.** With `C=CC(=O)OCC(CC)CCCC` (stereo not given) as the compound, how does the Potency read?
**A.** inactive

**Q.** With `CC(C)(C)C(=O)CCl` as the compound, how does the Potency read?
**A.** inactive

**Q.** With `CC(C)c1cccc(C(C)C)c1O` as the compound, how does the Potency read?
**A.** inactive

**Q.** For `Cc1cc(Cl)ccc1OC(C)C(=O)O` (stereo not given), which Potency is on record?
**A.** inactive

**Q.** For `ClC(Cl)c1ccccc1`, which Potency is on record?
**A.** inactive

**Q.** With `Cl[C@H]1OCCO[C@@H]1Cl` as the compound, how does the Potency read?
**A.** inactive

**Q.** For `Nc1ncc([N+](=O)[O-])s1`, which Potency is on record?
**A.** inactive

**Q.** With `Sc1ccccc1` as the compound, how does the Potency read?
**A.** inactive

**Q.** With `O=C(O)C(Br)Br` as the compound, how does the Potency read?
**A.** inactive

**Q.** For `CN(C)C(=O)C(c1ccccc1)c1ccccc1`, which Potency is on record?
**A.** inactive

**Q.** With `N#Cc1ccccn1` as the compound, how does the Potency read?
**A.** inactive

**Q.** With `ClCCOCCCl` as the compound, how does the Potency read?
**A.** inactive

**Q.** Which Potency does the source give for `FC(F)(F)c1ccc(Cl)cc1` here?
**A.** inactive

**Q.** With `Cc1ccc(N)cc1` as the compound, how does the Potency read?
**A.** inactive

**Q.** For `CC(=O)C1CCOC1=O` (stereo not given), which Potency is on record?
**A.** inactive

**Q.** With `Cc1cccc(C)c1N` as the compound, how does the Potency read?
**A.** inactive

**Q.** For `O=C(O)C1C(C(=O)O)C2(Cl)C(Cl)=C(Cl)C1(Cl)C2(Cl)Cl` (stereo not given), which Potency is on record?
**A.** inactive

**Q.** Which Potency does the source give for `NNc1ccccc1` here?
**A.** inactive

**Q.** With `O=C(O)COc1ccccc1` as the compound, how does the Potency read?
**A.** inactive

**Q.** With `CNC(=O)O/N=C/C(C)(C)S(C)(=O)=O` as the compound, how does the Potency read?
**A.** inactive

**Q.** With `CC[N+](=O)[O-]` as the compound, how does the Potency read?
**A.** inactive

**Q.** Which Potency does the source give for `O=[N+]([O-])c1cc([As](=O)(O)O)ccc1O` here?
**A.** inactive

**Q.** With `CCOc1ccc(N)cc1` as the compound, how does the Potency read?
**A.** inactive
